Reference: PubChem BioAssay (NCATS)
“And” between values parts separate entries of the source, which are not always exact repeats. Equal values may be shown once. Results filed as inconclusive are left out. The source made the active and inactive calls. Unless noted, calls come from the whole dose curve; as a rule, active = well fitted curve in the direction sought with a large enough effect; inconclusive = small, poorly fitted or top-dose-only effect, or another doubt; inactive = no such curve, though single readings can be large; an effect the other way counts as inactive or inconclusive.

How the values were obtained:
[1] = biological target: Mitogen-activated protein kinase 10 (Mus musculus) (UniProt Q61831); test: JNK3 AlphaScreen Assay (AID 530; active = well fitted curve in either direction with a large enough effect, not every such curve was filed as active;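 note: kinase came from lysate of stimulated human HepG2 cells; signal reports phosphorylation of biotinylated GST-cJun 1-79 at Ser73 with 10 µM ATP; % is set by controls: 0 for no effect and ±100 for the full control effect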)
How it was run: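 qHTS titrations with 15 min compound pre-incubation before adding ATP (10 uM final). Read-out: AlphaScreen of Ser73-phosphorylated biotin-GST-cJun using HepG2 lysate JNK3 activated by IL-1β and TNFα.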

[2] = Cell Viability - NIH 3T3 (AID 541); details: NIH 3T3 cell viability, qHTS; activity change, negative = cytotoxicity: at 92.2 µM (top of the series);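 note: cells exposed to compound for 40 hours; nearly all actives have a fitted effect of over 25% in size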; note: potency is the fitted concentration of half-maximal effect;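 for activity change, negative = cytotoxicity: plate controls were DMSO alone for no effect and tamoxifen positive control for full effect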
How it was run: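 Intracellular ATP (CellTiter-Glo luminescence, 20 min at room temperature) measured after 40 hr compound exposure at 37 °C of 1000 NIH 3T3 mouse fibroblasts/well in complete medium; AC50 derived by Hill-equation modelling of qHTS concentration-response curves.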

[3] = biological target: Cytochrome P450 3A4 (Homo sapiens) (UniProt P08684); test: qHTS Assay for Inhibitors and Substrates of Cytochrome P450 3A4 (AID 884); note: % is set by controls: 0 for no effect and ±100 for the full control effect; nearly all actives have a fitted effect of over 50% in size
How it was run: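 Luminescent readout of luciferin produced by CYP3A4 (20 nM) dealkylation of Luciferin-PPXE, 25 uM (its KM). NADPH-driven reaction ran 60 min at RT after 10 min compound preincubation; data scaled to 57 uM ketoconazole as 100% inhibition.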

[4] = MultiTox-Fluor Cytotoxicity Assay - LYMP1-002 - Dead Cells (AID 960); note: nearly all actives have a fitted effect of over 60% in size; note: potency is the fitted concentration of half-maximal effect
How it was run: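 Dead-cell fluorescence (Ex/Em 485/520) after 16 h compound exposure at 37 C of LYMP1-002 lymphoblastoid cells in complete medium; AC50 by Hill equation, with data scaled between DMSO and 15 uM tetraoctylammonium bromide.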

[5] = Cell Viability - LYMP2-009 (AID 968);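 note: 0% = DMSO alone and the full-kill end = tetraoctylammonium bromide at 92 µM; nearly all actives have a fitted effect of over 55% in size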
[6] = Cell Viability - LYMP2-019 (AID 973);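 note: 0% = DMSO alone and full effect = 92 µM tetraoctylammonium bromide; nearly all actives have a fitted effect of over 55% in size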
How it was run: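 AC50 values come from Hill-equation fits of luminescent intracellular ATP (CellTiter-Glo, 30 min, room temperature) following 24 h compound exposure at 37 C. Cells: LYMP2-019 lymphoblastoid line, 2500 per well, in complete culture medium.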

[7] = biological target: Glucocorticoid receptor (Homo sapiens) (UniProt P04150); test: qHTS assay for small molecule agonists of glucocorticoid receptor signaling (AID 588532; active = well fitted curve in the direction sought with a large enough effect in the signal ratio, with a control signal flat; the % refers to the signal ratio;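 note: 100% = dexamethasone at 0.1 µM and 0% = DMSO only wells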); details: HeLa MMTV-bla, beta-lactamase ratio, agonist, 18 h; stronger effect = higher value; percent of dexamethasone control, DMSO zero
How it was run: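 Using MMTV-bla HeLa cells in medium with 1% stripped FBS and 25 mM HEPES, compounds were titrated and incubated overnight-length (18 h). Beta-lactamase cleavage of CCF4 was quantified by dual-emission fluorescence.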

[8] = biological target: Vitamin D3 receptor (Homo sapiens) (UniProt P11473); test: qHTS assay for small molecule antagonists of vitamin D receptor signaling (AID 588541; calls by dose curve;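 note: receptor activated by calcitriol during compound treatment; % is set by controls: 0 for no effect and ±100 for the full control effect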)
How it was run: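 Antagonist-mode beta-lactamase reporter assay: HEK293T VDR-UAS-bla cells were exposed to titrated compound alongside 1-alpha,25-dihydroxyvitamin D3 at 3 nM final for 16 h. Values were normalized to the 50 nM agonist control and DMSO basal, with IC50 and efficacy from Hill equation fits.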

[9] = biological target: Vitamin D3 receptor (Homo sapiens) (UniProt P11473); test: qHTS assay for small molecule agonists of vitamin D receptor signaling (AID 588543; calls by dose curve;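 note: 0% = DMSO basal and 100% = reference agonist control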)
How it was run: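 Measured: β-lactamase reporter activity (CCF4, 405 nm excitation, 460/530 nm emission) in HEK293T VDR-UAS-bla cells after 16 h compound exposure at 37 °C. Normalization against 50 nM 1α,25-dihydroxyvitamin D3 and DMSO; Hill-fit EC50.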

[10] = qHTS assay for small molecule agonists of retinoid X receptor alpha signaling (AID 588544); details: HEK293T RXRa-UAS-bla, beta-lactamase reporter, 18 h; 530 nm emission
[11] = biological target: Thyroid hormone receptor beta (Homo sapiens) (UniProt P10828); test: qHTS assay for small molecule agonists of thyroid hormone receptor beta signaling (AID 588545; calls by dose curve)
How it was run: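 Cells (2500/well) were seeded, incubated 4 hrs at 37 C, dosed with a compound series, incubated 18 hrs, loaded with CCF4 dye for 2 hrs at RT, then read for fluorescence. Data were scaled between DMSO (0%) and 10 nM T3 (100%).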

[12] = biological target: Voltage-gated inwardly rectifying potassium channel KCNH2 (Homo sapiens) (UniProt Q12809); test: qHTS Assay for Small Molecule Inhibitors of the Human hERG Channel Activity (AID 588834);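 note: top concentration of the series differs between compounds; % is set by controls: 0 for no effect and ±100 for the full control effect; lower thallium flux fluorescence means stronger hERG block; nearly all actives have a fitted effect of over 50% in size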
How it was run: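 Homogeneous FluxOR thallium flux assay using hERG-expressing U2OS cells (BacMam). Compound treatment about 10 minutes preceded stimulation; reduced fluorescence taken as channel block.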

[13] = qHTS assay for small molecule agonists of the antioxidant response element (ARE) signaling pathway (AID 651741; active = well fitted activation curve with a large enough effect in the signal ratio; the % refers to the signal ratio; note: potency is the fitted concentration of half-maximal effect; for activation: % of control where 0% means no effect)
How it was run: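 Beta-lactamase reporter under ARE control in HepG2 cells, 2,000 per well, was induced by 16 h compound treatment at 37 C. Read-out was fluorescence from LiveBLAzer B/G FRET substrate after 2 h at room temperature.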

[14] = qHTS assay for small molecule activators of the nuclear factor-kappa B (NF-kB) signaling pathway (AID 651749; active = well fitted activation curve with a large enough effect in the signal ratio; the % refers to the signal ratio; note: % of control where 0% means no effect); details: NF-kB-bla ME-180 cells, beta-lactamase FRET ratio, 16 h; stronger effect = higher value
How it was run: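 Activation measured after 16 hr compound treatment at 37C, 5% CO2, of 2,000 ME-180 cells/well stably expressing an NF-kB response element–driven beta-lactamase reporter, via FRET-disruption fluorescence.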

[15] = biological target: Tumor necrosis factor (Homo sapiens) (UniProt P01375); test: qHTS assay to identify small molecules that stimulate Tumor Necrosis Factor-alpha (TNF-alpha) secretion (AID 651757; active = well fitted curve in the direction sought with a large enough effect in the signal ratio; the % refers to the signal ratio; note: 0% is about no effect)
How it was run: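 Secreted TNF-alpha quantified by TR-FRET sandwich of two labeled anti-TNF-alpha antibodies, incubated 3 hr at room temperature. Preceded by 17 hr, 37 C compound treatment of THP-1 cells at 3000 cells/well.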

[16] = biological target: Nuclear receptor ROR-gamma (Homo sapiens) (UniProt P51449); test: qHTS assay for small molecule antagonists of the retinoid-related orphan receptor gamma (ROR-gamma) signaling pathway (AID 651802); note: nearly all actives have a fitted effect of over 60% in size; note: potency is the fitted concentration of half-maximal effect
How it was run: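 Luminescence (One-Glo, 30 min RT) measured 16 h after compound addition and doxycycline induction at 37C. Reporter: RORE-luciferase under TET-inducible ROR-gamma in CHO cells.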

[17] = qHTS assay for small molecule agonists of the antioxidant response element (ARE) signaling pathway measured by Nrf2-dependant transcriptional activity (AID 720636; active = well fitted curve in the direction sought with a large enough effect in the repeat runs; an effect the other way counts as inactive or inconclusive; note: potency is the fitted concentration of half-maximal effect;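 for activation: HepG2 cells with an ARE-driven luciferase reporter; % of control where 0% means no effect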)
How it was run: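 Attachment 6 hr at 37 C, then compound versus DMSO vehicle for 16 hr in ARE-luc HepG2 cells (1% dialyzed FBS); luminescence recorded 30 min after ONE-Glo addition at room temperature.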

[18] = qHTS assay for cell viability of the p53RE-bla HCT-116 cell line (AID 743292); note: % is set by controls: 0 for no effect and ±100 for the full control effect; nearly all actives have a fitted effect of over 55% in size
How it was run: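 Compound-exposed HCT-116 (p53RE-bla) cells, 4,000 per well, were kept 16 h at 37 C following a 5 h preincubation. Cell number was estimated from total ATP by CellTiter-Glo luminescence read after 30 min at room temperature.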

[19] = qHTS assay for small molecule activators of the human pregnane X receptor (PXR) signaling pathway (AID 720659; call rule not given here; note: 0% is about no effect)
[20] = Cell Viability - Jurkat (AID 426;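 active = dose-dependent loss of cell ATP signal giving a full or clear fitted curve, ranked by lower potency value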;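 note: potency is the fitted concentration of half-maximal effect; cells exposed to compound for 40 hours at 37 °C before ATP read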); details: qHTS
How it was run: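 Cytotoxicity taken as drop in cellular ATP (CellTiter-Glo luminescence, 20 min room temperature) after 40 hr, 37C treatment of 5000 Jurkat Clone E6-1 cells per well; concentration-response fitted with Hill equation for AC50.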

Thyroid hormone receptor beta (Homo sapiens), sequence (P10828 whole entry, looked up): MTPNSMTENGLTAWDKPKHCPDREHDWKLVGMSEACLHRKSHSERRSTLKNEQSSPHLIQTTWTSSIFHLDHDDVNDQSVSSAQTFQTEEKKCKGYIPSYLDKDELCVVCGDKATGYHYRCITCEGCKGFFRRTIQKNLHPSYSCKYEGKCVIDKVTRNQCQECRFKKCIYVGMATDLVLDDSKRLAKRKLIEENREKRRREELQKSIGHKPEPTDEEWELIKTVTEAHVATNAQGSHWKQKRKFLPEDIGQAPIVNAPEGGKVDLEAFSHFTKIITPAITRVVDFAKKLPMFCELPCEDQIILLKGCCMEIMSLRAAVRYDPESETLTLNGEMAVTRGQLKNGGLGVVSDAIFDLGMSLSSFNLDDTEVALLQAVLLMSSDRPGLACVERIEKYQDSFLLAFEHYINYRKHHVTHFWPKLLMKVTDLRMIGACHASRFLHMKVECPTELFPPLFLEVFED
Tumor necrosis factor (Homo sapiens), sequence (P01375 whole entry, looked up): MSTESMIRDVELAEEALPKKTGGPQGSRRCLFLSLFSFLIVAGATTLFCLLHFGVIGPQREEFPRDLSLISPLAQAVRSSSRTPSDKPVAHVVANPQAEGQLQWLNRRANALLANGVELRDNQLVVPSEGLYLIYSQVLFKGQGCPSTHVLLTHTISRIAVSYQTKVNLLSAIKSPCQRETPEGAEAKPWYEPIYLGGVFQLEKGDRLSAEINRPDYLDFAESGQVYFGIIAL
Voltage-gated inwardly rectifying potassium channel KCNH2 (Homo sapiens), sequence (Q12809 whole entry, looked up): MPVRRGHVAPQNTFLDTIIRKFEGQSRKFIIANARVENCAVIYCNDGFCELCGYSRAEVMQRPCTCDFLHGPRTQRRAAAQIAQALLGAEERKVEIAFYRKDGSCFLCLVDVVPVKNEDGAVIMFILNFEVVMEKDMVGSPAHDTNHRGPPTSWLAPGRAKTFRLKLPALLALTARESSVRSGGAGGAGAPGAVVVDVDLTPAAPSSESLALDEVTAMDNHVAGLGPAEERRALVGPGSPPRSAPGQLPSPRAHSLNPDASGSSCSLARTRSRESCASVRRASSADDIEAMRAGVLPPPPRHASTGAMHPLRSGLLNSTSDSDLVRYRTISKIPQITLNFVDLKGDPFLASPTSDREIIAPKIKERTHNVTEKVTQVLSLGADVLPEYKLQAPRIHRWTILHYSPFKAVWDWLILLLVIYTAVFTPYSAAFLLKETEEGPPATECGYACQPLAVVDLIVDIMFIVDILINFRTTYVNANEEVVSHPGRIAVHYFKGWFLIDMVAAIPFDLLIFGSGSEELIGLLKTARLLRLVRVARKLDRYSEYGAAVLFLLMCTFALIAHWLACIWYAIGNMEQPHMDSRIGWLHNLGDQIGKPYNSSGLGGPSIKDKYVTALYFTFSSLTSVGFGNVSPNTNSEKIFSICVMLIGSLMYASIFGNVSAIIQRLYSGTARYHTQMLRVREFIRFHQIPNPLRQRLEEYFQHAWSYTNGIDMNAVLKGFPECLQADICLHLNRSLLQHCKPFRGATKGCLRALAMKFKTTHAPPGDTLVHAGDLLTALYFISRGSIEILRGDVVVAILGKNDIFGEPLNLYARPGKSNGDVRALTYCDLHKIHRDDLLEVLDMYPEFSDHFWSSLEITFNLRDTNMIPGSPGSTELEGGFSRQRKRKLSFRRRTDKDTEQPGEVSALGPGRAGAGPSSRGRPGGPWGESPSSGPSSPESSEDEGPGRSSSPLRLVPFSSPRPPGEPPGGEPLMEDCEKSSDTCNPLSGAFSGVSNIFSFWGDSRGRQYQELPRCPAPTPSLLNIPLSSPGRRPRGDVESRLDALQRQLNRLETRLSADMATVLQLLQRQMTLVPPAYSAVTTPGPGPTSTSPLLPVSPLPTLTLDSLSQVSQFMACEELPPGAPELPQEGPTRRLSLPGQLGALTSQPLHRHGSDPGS
Vitamin D3 receptor (Homo sapiens), sequence (P11473 whole entry, looked up): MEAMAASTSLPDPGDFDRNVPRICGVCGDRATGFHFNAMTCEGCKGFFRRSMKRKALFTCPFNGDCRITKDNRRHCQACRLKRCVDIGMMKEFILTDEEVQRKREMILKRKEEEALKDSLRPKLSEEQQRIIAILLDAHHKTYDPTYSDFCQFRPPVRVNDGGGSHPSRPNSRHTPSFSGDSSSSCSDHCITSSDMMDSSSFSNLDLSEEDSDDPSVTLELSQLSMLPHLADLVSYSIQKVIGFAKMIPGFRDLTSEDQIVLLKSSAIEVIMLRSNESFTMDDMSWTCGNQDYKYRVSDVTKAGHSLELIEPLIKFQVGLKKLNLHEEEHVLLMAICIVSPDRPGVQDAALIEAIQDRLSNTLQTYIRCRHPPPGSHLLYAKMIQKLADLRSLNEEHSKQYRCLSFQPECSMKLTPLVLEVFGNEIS
Cytochrome P450 3A4 (Homo sapiens), sequence (P08684 whole entry, looked up): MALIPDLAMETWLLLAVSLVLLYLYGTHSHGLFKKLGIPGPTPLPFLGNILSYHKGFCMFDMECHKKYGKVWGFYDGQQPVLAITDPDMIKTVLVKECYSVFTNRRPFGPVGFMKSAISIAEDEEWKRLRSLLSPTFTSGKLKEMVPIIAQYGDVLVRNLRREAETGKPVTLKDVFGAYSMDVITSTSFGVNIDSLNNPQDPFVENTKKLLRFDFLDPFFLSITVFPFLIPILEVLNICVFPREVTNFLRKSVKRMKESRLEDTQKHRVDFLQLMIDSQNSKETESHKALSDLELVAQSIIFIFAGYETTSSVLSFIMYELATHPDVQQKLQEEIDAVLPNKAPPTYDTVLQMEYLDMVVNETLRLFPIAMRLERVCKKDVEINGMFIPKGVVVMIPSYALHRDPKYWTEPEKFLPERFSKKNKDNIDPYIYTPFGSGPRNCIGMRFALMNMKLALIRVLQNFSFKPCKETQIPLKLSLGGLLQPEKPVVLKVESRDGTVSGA
Glucocorticoid receptor (Homo sapiens), sequence (P04150 whole entry, looked up): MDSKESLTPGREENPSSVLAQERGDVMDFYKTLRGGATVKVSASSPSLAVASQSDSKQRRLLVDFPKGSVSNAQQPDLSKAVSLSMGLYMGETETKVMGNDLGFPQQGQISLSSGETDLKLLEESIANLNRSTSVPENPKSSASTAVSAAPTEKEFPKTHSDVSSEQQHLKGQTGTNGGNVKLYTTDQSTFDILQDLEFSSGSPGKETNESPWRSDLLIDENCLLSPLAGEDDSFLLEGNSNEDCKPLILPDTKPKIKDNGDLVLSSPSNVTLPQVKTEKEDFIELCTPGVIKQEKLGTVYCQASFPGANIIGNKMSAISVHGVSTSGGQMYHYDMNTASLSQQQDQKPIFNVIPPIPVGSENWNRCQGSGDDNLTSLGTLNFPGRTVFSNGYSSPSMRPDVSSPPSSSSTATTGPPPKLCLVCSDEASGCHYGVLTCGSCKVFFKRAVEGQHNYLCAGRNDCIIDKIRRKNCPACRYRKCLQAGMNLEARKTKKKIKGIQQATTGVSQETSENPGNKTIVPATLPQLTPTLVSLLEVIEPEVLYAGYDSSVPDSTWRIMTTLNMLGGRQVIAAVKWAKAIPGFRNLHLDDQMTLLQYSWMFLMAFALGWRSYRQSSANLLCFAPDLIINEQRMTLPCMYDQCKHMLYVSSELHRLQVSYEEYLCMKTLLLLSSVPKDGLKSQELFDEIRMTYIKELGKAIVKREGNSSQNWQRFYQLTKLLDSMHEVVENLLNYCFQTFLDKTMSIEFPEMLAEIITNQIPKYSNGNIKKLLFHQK
Nuclear receptor ROR-gamma (Homo sapiens), sequence (P51449 whole entry, looked up): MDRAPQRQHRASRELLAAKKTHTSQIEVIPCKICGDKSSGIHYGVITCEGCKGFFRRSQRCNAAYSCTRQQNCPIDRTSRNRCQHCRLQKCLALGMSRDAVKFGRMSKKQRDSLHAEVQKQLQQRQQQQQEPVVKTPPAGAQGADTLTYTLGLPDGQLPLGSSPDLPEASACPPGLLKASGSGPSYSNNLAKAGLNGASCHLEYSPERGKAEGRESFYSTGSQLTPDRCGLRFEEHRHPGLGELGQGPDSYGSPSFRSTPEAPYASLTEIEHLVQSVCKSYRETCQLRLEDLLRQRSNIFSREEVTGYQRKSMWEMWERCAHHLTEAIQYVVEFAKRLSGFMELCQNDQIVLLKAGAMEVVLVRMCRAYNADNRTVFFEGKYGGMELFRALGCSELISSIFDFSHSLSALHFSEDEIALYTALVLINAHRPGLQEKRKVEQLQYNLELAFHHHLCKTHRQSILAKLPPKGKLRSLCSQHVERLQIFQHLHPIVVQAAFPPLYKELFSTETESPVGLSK

O=C(O)c1ccc([N+](=O)[O-])cc1
inactive: Potency [1] | activity change, negative = cytotoxicity [2] 3.22% | Potency [3] | Potency [4] | Potency [5] | Potency [6] | activation [7] 3.87% and 0.51% | Potency [8] | Potency [9] | Potency [11] | Potency [12] | Potency [13] | activation [14] -1.53% and -0.205% | Potency [15] | Potency [16] | Potency [17] | Potency [18] | outcome [19]
-0.875% and -5.25%: max response [10]

Clc1nc2ccccc2nc1Cl
inactive: Potency [1] | Potency [3] | Potency [4] | activation [7] 3.19% | Potency [8] | Potency [9] | Potency [11] | Potency [12] | activation [14] -0.675% | Potency [15] | Potency [16] | Potency [18]
active: activity change, negative = cytotoxicity [2] -143%

O=[N+]([O-])c1cc(N(CCO)CCO)ccc1NCCO
inactive: Potency [3] | Potency [4] | Potency [5] | Potency [8] | Potency [9] | Potency [11] | Potency [12] | Potency [13] | activation [14] -0.608% and 1.27% | Potency [16] | Potency [17] | Potency [18] | outcome [19]
7.09% and -3.73%: max response [10]

O=[N+]([O-])c1cc(Cl)c(Cl)c(Cl)c1Cl
inactive: Potency [1] | Potency [3] | activation [7] 0.473% | Potency [8] | Potency [9] | Potency [11] | Potency [12] | activation [14] -0.62% | Potency [15] | outcome [19]
active: Potency [2] 7.94 µM | Potency [4] 25.1 µM | Potency [13] 29.8 µM | Potency [16] 33.5 µM | Potency [17] 37.6 µM

C/C=C1/C(=O)C[C@H]2[C@@H]3CCC4=CC(=O)CC[C@]4(C)[C@H]3CC[C@]12C
inactive: Potency [1] | Potency [11] | Potency [15] | Potency [18]
active: Potency [20] 56.2 µM | activity change, negative = cytotoxicity [2] -151% | Potency [4] 31.6 µM | Potency [13] 3.76 µM | Potency [16] 47.3 µM

C=C(C#N)C(=O)OCC
6.28%: max response [10]
active: activity change, negative = cytotoxicity [2] -117%
inactive: Potency [1] | Potency [3] | Potency [4] | Potency [5] | Potency [6] | activation [7] -0.945% | Potency [11] | Potency [12] | Potency [13] | activation [14] -1.44% | Potency [15] | Potency [16] | Potency [17] | Potency [18] | outcome [19]
